Reference: PubChem BioAssay (NCATS)
Records with an inconclusive call do not appear. The source made the active and inactive calls. Calls follow the shape of the dose curve; as a rule, active = well fitted curve in the direction sought with a large enough effect; inconclusive = small, poorly fitted or top-dose-only effect, or another doubt; inactive = no such curve, though single readings can be large; an effect the other way counts as inactive or inconclusive.

Legend:
[1] = qHTS of pediatric cancer cell lines to identify multiple opportunities for drug repurposing: Primary screen for Rh18 cells (AID 1347102); also: nearly all actives have a fitted effect of over 65% in size; also: potency is read from the fitted curve at half-maximal effect
Summary of the method: (§1)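 Viability after 48 h compound treatment at 37C, 500-1,000 cells/well, read as ATP luminescence with CellTiter-Glo. Primary screens used 11-point (MIPE, 0.78 nM-46 µM) or 8-point (NPC, 0.59 nM-46 µM) final concentrations; follow-up screens used 11-point dilutions.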

[2] = qHTS of pediatric cancer cell lines to identify multiple opportunities for drug repurposing: Primary screen for OHS-50 cells (AID 1347103); also: nearly all actives have a fitted effect of over 40% in size; also: potency is read from the fitted curve at half-maximal effect
Summary of the method: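 Cells (500-1,000/well) rested 5 h, then received compounds for 48 h; metabolically active cells were measured by CellTiter-Glo luminescence. Final concentrations spanned up to 46 µM (MIPE, 11-point) or 0.59 nM-46 µM (NPC, 8-point) in primary screens, 11-point in follow-ups.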

[3] = qHTS of pediatric cancer cell lines to identify multiple opportunities for drug repurposing: Primary screen for control Hh wild type fibroblast cells (AID 1347106);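 also: series mostly up to about 46 µM; a drop in luminescence marks cytotoxicity and a rise apparent proliferation; nearly all actives have a fitted effect of over 55% in size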
Summary of the method: as §1

[4] = qHTS of pediatric cancer cell lines to identify multiple opportunities for drug repurposing: Primary screen for Rh41 cells (AID 1347108); also: nearly all actives have a fitted effect of over 70% in size; also: potency is read from the fitted curve at half-maximal effect
Summary of the method: (§2)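 ATP-based luminescence (CellTiter-Glo) quantifies viability after a 48-hour exposure. Compounds are dosed across 8 or 11 final concentrations; DMSO and 2.3 µM bortezomib serve as controls.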

[5] = qHTS of pediatric cancer cell lines to identify multiple opportunities for drug repurposing: Primary screen for MG 63 (6-TG R) cells (AID 1347105); also: nearly all actives have a fitted effect of over 50% in size; also: potency is read from the fitted curve at half-maximal effect
Summary of the method: as §2

[6] = qHTS of pediatric cancer cell lines to identify multiple opportunities for drug repurposing: Primary screen for RD cells (AID 1347104); also: nearly all actives have a fitted effect of over 55% in size; also: potency is read from the fitted curve at half-maximal effect
Summary of the method: as §2

[7] = qHTS of pediatric cancer cell lines to identify multiple opportunities for drug repurposing: Primary screen for Rh30 cells (AID 1347107); also: series mostly up to about 46 µM; nearly all actives have a fitted effect of over 75% in size
Summary of the method: as §1

[8] = qHTS of pediatric cancer cell lines to identify multiple opportunities for drug repurposing: Confirmatory screen for NB1643 cells (AID 1347109); also: nearly all actives have a fitted effect of over 45% in size
Summary of the method: as §1

[9] = qHTS of pediatric cancer cell lines to identify multiple opportunities for drug repurposing: Confirmatory screen for SK-N-MC cells (AID 1347111);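 also: cells exposed to compound for 48 h before the readout; nearly all actives have a fitted effect of over 70% in size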; also: potency is read from the fitted curve at half-maximal effect
Summary of the method: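 SK-N-MC cells at 500-1,000 cells/well in growth media were pre-incubated 5 h, then exposed to compounds at 11-point dilutions for 48 h at 37 degrees C, 5% CO2. Viability was read as CellTiter-Glo luminescence.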

[10] = qHTS of pediatric cancer cell lines to identify multiple opportunities for drug repurposing: Confirmatory screen for BT-12 cells (AID 1347112); also: nearly all actives have a fitted effect of over 55% in size
Summary of the method: as §1

[11] = qHTS of pediatric cancer cell lines to identify multiple opportunities for drug repurposing: Confirmatory screen for LAN-5 cells (AID 1347113); also: nearly all actives have a fitted effect of over 65% in size
Summary of the method: as §1

[12] = qHTS of pediatric cancer cell lines to identify multiple opportunities for drug repurposing: Confirmatory screen for NB-EBc1 cells (AID 1347115); also: nearly all actives have a fitted effect of over 45% in size; also: potency is read from the fitted curve at half-maximal effect
Summary of the method: as §1

[13] = qHTS of pediatric cancer cell lines to identify multiple opportunities for drug repurposing: Confirmatory screen for BT-37 cells (AID 1347117); also: nearly all actives have a fitted effect of over 55% in size
Summary of the method: as §1

[14] = qHTS of pediatric cancer cell lines to identify multiple opportunities for drug repurposing: Confirmatory screen for control Hh wild type fibroblast cells (AID 1347121); also: nearly all actives have a fitted effect of over 70% in size
Summary of the method: as §1

[15] = qHTS of pediatric cancer cell lines to identify multiple opportunities for drug repurposing: Confirmatory screen for U-2 OS cells (AID 1347122); also: nearly all actives have a fitted effect of over 65% in size; also: potency is read from the fitted curve at half-maximal effect
Summary of the method: as §1

[16] = qHTS of pediatric cancer cell lines to identify multiple opportunities for drug repurposing: Confirmatory screen for Rh41 cells (AID 1347123);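 also: 48 h compound exposure; nearly all actives have a fitted effect of over 60% in size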; also: potency is read from the fitted curve at half-maximal effect
Summary of the method: as §1

[17] = qHTS of pediatric cancer cell lines to identify multiple opportunities for drug repurposing: Confirmatory screen for A673 cells (AID 1347110); also: nearly all actives have a fitted effect of over 65% in size; also: potency is read from the fitted curve at half-maximal effect
Summary of the method: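 qHTS titration format: primary MIPE 0.78 nM-46 µM (11 pts), NPC 0.59 nM-46 µM; confirmation 11 pts. 48 h, CTG luminescence.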

[18] = qHTS of pediatric cancer cell lines to identify multiple opportunities for drug repurposing: Confirmatory screen for SJ-GBM2 cells (AID 1347116); also: nearly all actives have a fitted effect of over 60% in size
Summary of the method: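 Viability measured as metabolically active cells via CellTiter-Glo luminescence following 48 hours of compound exposure, 11-point dilutions in confirmatory testing. 500-1,000 cells/well plated 5 hours before dosing; controls were DMSO and 2.3 µM bortezomib.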

[19] = qHTS of pediatric cancer cell lines to identify multiple opportunities for drug repurposing: Confirmatory screen for TC32 cells (AID 1347118); also: nearly all actives have a fitted effect of over 65% in size; also: potency is read from the fitted curve at half-maximal effect
Summary of the method: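 TC32 cells, 500-1,000/well in growth medium, compound-treated 48 h at 37 °C; viability from CellTiter-Glo luminescence. Primary screen: MIPE 11-point (0.78 nM–46 µM final), NPC 8-point (0.59 nM–46 µM final); confirmatory at 11-point dilutions.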

[20] = qHTS of pediatric cancer cell lines to identify multiple opportunities for drug repurposing: Confirmatory screen for MG 63 (6-TG R) cells (AID 1347119); also: nearly all actives have a fitted effect of over 55% in size; also: potency is read from the fitted curve at half-maximal effect
Summary of the method: as §1

Measured: Potency

O=C(Nc1ccc(F)c(C(F)(F)F)c1)Nc1nnc(-c2ccncc2)s1
inactive: [1] | [2] | [3] | [4]

COc1cc2c(cc1OC)CN(CCc1ccc(NC(=O)c3cccc4c(=O)c5cccc(OC)c5[nH]c34)cc1)CC2
inactive: [1] | [2] | [5] | [3]

CNC(=O)c1ccccc1Sc1ccc2c(/C=C/c3ccccn3)n[nH]c2c1
inactive: [6] | [7]
active: [1] 10.6 µM | [2] 17.4 µM

CCOC(=O)C1=C[C@]2(CC)CCCN3CCc4c(n1c1ccccc41)[C@@H]32
active: [2] 24.3 µM
inactive: [1] | [3] | [7]

COc1ccc(C2=N[C@H](c3ccc(Cl)cc3)[C@H](c3ccc(Cl)cc3)N2C(=O)N2CCNC(=O)C2)c(OC(C)C)c1
active: [1] 5.26 µM | [4] 18.7 µM
inactive: [3]

Cc1cccc(-c2nn(C(=S)Nc3ccccc3)cc2-c2ccnc3ccccc23)n1
inactive: [1] | [6] | [5] | [3] | [7] | [4]

CC(C)(C)OC(=O)CN(Cc1ccc(Cl)cc1)Cc1ccc([N+](=O)[O-])s1
inactive: [1] | [5] | [3] | [7]

Cc1oncc1C(=O)Nc1ccc(C(F)(F)F)cc1
active: [9] 7.37 µM
not listed: [2] | [17] | [18] | [19] | [20]
inactive: all other assays above

CCOc1ccc(Cc2cc([C@@H]3O[C@H](CO)[C@@H](O)[C@H](O)[C@@H]3O)ccc2Cl)cc1
inactive: [1] | [5] | [3] | [4]

COc1ccc2nc(S(=O)Cc3ncc(C)c(OC)c3C)[nH]c2c1 (configuration not stated)
inactive: [1] | [6] | [5] | [3] | [4]

CS(=O)(=O)Oc1ccc2c(NC(N)=O)c(C(=O)c3ccc(Cl)cc3Cl)oc2c1
active: [2] 1.53 µM | [6] 13.2 µM | [5] 18.7 µM

CCC(C)n1ncn(-c2ccc(N3CCN(c4ccc(OC[C@H]5CO[C@](Cn6cncn6)(c6ccc(Cl)cc6Cl)O5)cc4)CC3)cc2)c1=O (some centres not stated)
active: [9] 4.65 µM | [19] 3.29 µM | [16] 11.7 µM
not listed: [2] | [4] | [6] | [10] | [13] | [15]
inactive: all other assays above

CN(C)C(=O)c1ccc(S(=O)(=O)c2ccc(NC(=O)[C@@](C)(O)C(F)(F)F)c(Cl)c2)cc1
inactive: [1] | [3] | [7]

Cn1c(=O)c(F)c(Nc2ccc(I)cc2F)c2c(=O)n(C[C@@H](O)CO)cnc21
inactive: [2] | [5]
active: [6] 0.0296 µM

Nc1nc2ccc(OC(F)(F)F)cc2s1
active: [17] 18.5 µM | [20] 18.5 µM
not listed: [2] | [8] | [11] | [13] | [15]
inactive: all other assays above

COc1ccc(CCN2CCN(CCCc3ccccc3)CC2)cc1OC
inactive: [1] | [5] | [3] | [7] | [4]

CCCS(=O)(=O)Nc1ccc(F)c(C(=O)c2c[nH]c3ncc(Cl)cc23)c1F
active: [2] 13.7 µM | [6] 18.7 µM

COc1cc(Oc2ccnc3cc(OC)c(OC)cc23)ccc1NC(=O)NC(C)c1nccs1 (configuration not stated)
inactive: [1] | [6] | [3]

Cc1ccccc1C(OCCN(C)C)c1ccccc1 (configuration not stated)
inactive: [1] | [6] | [5] | [3] | [7]

Cc1cc(-c2ccc(CC(=O)Nc3ccc(-c4cccnc4)cc3)cc2)ccn1
inactive: [1] | [5] | [3]

CNC(=O)c1ccc(N2C(=S)N(c3ccc(C#N)c(C(F)(F)F)c3)C(=O)C2(C)C)cc1F
inactive: [1] | [6] | [5] | [3] | [7]

COc1ccc(CC2=NN3C([C@@H](CCc4ccccc4)[C@@H](C)O)=NC(C)C3C(=O)N2)cc1OC (some centres not stated)
inactive: [2] | [6] | [5] | [3]

COc1cc(Nc2ncc3c(n2)-c2ccc(Cl)cc2C(c2c(F)cccc2OC)=NC3)ccc1C(=O)O
inactive: [3] | [10] | [18] | [14]
active: [1] 20.9 µM | [5] 5.9 µM | [9] 0.261 µM | [12] 20.8 µM | [19] 0.147 µM | [20] 0.233 µM | [15] 10.4 µM

Cc1cnc(Nc2ccc(OCCN3CCCC3)cc2)nc1Nc1cccc(S(=O)(=O)NC(C)(C)C)c1
inactive: [1] | [6] | [3] | [7]

O=S(=O)(N=Cc1c(O)ccc2ccccc12)c1cccs1
inactive: [1] | [6] | [7]
active: [5] 2.35 µM | [4] 3.72 µM

COc1nc(-c2ccc3c(c2)OCO3)n(-c2ccc(NC(=O)CSc3ccccc3)cc2)n1
inactive: [1] | [6] | [5] | [3] | [4]

NC(=O)C1CCCc2c1[nH]c1ccc(Cl)cc21 (configuration not stated)
inactive: [1] | [5] | [3]

COc1cc(F)c(F)c(Nc2ccc(I)cc2F)c1NS(=O)(=O)C1(C[C@H](O)CO)CC1
inactive: [1] | [5] | [3]

N#Cc1ccc(C(c2ccc(C#N)cc2)n2cncn2)cc1
inactive: [1] | [3]

O=C1[C@H](Cc2ccc(O)cc2)N2C(=O)CCN(C(=O)NCc3ccccc3)[C@H]2CN1Cc1cccc2ccccc12
active: [2] 4.85 µM | [6] 10.5 µM | [5] 3.72 µM

C[C@]1(c2nc3c(C(N)=O)cccc3[nH]2)CCCN1
active: [19] 18.5 µM
not listed: [2] | [4] | [6] | [7] | [9] | [10] | [13]
inactive: all other assays above
